{"source": "PubChem BioAssay AID1851", "about": "(National Center for Advancing Translational Sciences (NCATS), 2009)", "note": "Values joined by “and” are separate entries in the source; they are usually repeats but may differ in a detail not shown here. Equal entries are not always repeated. Screen size: about 16,000 compounds; about 5,700 (36%) were called active. Not shown: some 24% with an inconclusive outcome. The call rests on the fitted dose curve; in most records, active means well fitted curve in the direction sought with a large enough effect; inconclusive means small, poorly fitted or top-dose-only effect, or effect the other way; inactive means no such curve, though single readings can be large or run the other way. This is one part of the list. A structure can be active in one record and inactive in another. On the % scale 0 is the no-effect control and ±100 the full control effect.", "data": [{"molecular_target": "Cytochrome P450 1A2 (Homo sapiens) (UniProt P05177)", "sequence (P05177 whole entry, looked up)": "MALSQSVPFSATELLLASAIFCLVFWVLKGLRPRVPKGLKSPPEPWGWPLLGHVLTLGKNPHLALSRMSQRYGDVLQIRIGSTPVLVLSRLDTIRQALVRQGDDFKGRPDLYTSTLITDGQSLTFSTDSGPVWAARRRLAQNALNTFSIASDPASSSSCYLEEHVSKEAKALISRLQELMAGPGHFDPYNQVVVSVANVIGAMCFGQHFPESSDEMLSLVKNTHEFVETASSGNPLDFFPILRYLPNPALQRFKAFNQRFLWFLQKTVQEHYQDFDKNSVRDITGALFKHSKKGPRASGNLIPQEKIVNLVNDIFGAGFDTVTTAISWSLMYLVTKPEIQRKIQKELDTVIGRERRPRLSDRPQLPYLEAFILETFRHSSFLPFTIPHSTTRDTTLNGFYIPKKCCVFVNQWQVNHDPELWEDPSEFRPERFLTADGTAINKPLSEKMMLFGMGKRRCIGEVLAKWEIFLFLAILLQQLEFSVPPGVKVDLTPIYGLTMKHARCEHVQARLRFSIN", "test": "Cytochrome panel assay with activity outcomes", "conditions": "recombinant CYP, pro-luciferin dealkylation, luminescence, p450-cyp1a2; series mostly up to 57.1 µM", "values": [{"smiles": "CN(C)CCC[C@@]1(c2ccc(F)cc2)OCc2cc(C#N)ccc21", "AC50": "inactive"}, {"smiles": "CC(=O)OC[C@@H]1O[C@H](CCO/N=C\\[C@@H](C)[C@H](OCc2ccccc2)C(C)C)C=C[C@@H]1OC(C)=O", "activity, negative = inhibition": "9.09% [at 11.4 µM] (inactive)"}, {"smiles": "O=C(Cc1ccccc1)NC1CCN(S(=O)(=O)c2ccc(C(=O)O)cc2)CC1", "AC50": "inactive"}, {"smiles": "CCc1c(C)c(C#N)c2nc3ccccc3n2c1N1CCN(c2cc(C)ccn2)CC1", "AC50": "inactive"}, {"smiles": "CCC1NC(=S)N(C2CCCCC2)C1=O", "note": "(stereo not drawn)", "AC50": "inactive"}, {"smiles": "CC(=O)OCC(=O)[C@@]1(O)CC[C@@H]2[C@H]3CCC4=CC(=O)C=C[C@]4(C)[C@]3(F)[C@@H](O)C[C@@]21C", "AC50": "inactive"}, {"smiles": "CCC(C)NC(=O)NC(=O)N(C1CCCCC1)S(C)(=O)=O", "note": "(stereo not drawn)", "AC50": "inactive"}, {"smiles": "CC1CCN(CCOc2cc(Cl)ccc2Cl)CC1", "AC50": "8.91 µM (active)"}, {"smiles": "CC(=O)c1c(O)cc(=O)n(-c2ccccc2)c1-c1cccc2ccccc12", "AC50": "inactive"}, {"smiles": "Clc1ccccc1-c1nccc(NCCN2CCOCC2)n1", "AC50": "2 µM (active)"}, {"smiles": "COc1ccc(C2=Nc3cccc4cccc(c34)N2)cc1", "AC50": "0.631 µM (active)"}, {"smiles": "Cc1cnc(CNc2nc(-c3ccoc3)nc3ccccc23)cn1", "AC50": "2 µM (active)"}, {"smiles": "C[C@@H](CCc1ccc(O)cc1)NCCc1ccc(O)c(O)c1", "AC50": "inactive"}, {"smiles": "COc1cc(/C=C2/C(=N)N3C=CSC3=NC2=O)ccc1OCCCOc1c(C)cccc1C", "AC50": "3.55 µM (active)"}, {"smiles": "C[C@H](O)C(=O)Nc1c(I)c(C(=O)NC(CO)CO)c(I)c(C(=O)NC(CO)CO)c1I", "activity, negative = inhibition": "0.269% [at 25.6 µM] (inactive)"}, {"smiles": "c1ccc(/C(=N/Nc2nc3ccccc3s2)c2ccccn2)cc1", "AC50": "3.16 µM (active)"}, {"smiles": "CC1CCN(CC[C@@H]2CCCN2S(=O)(=O)c2cccc(O)c2)CC1", "AC50": "inactive"}, {"smiles": "CCc1nc(N2CCC3(CC2)OCCO3)c2nnn(Cc3ccccc3Cl)c2n1", "AC50": "7.08 µM (active)"}, {"smiles": "Cc1ccc(NC(=O)c2ccc(CSc3nnc(-c4ccncc4)n3C)cc2)cc1", "AC50": "inactive"}, {"smiles": "COc1ccc(Cc2nnc(NC(=O)CSc3ccc(C)cc3)s2)cc1OC", "AC50": "inactive"}, {"smiles": "Cc1ccc(C)c(Nc2nc3nonc3nc2N2CCOCC2)c1", "AC50": "5.01 µM (active)"}, {"smiles": "O=[N+]([O-])c1cc2c(cc1C=Nc1ccccc1)OCO2", "AC50": "2.82 µM (active)"}, {"smiles": "O=C(CCCN1CC=C(n2c(=O)[nH]c3ccccc32)CC1)c1ccc(F)cc1", "AC50": "inactive"}, {"smiles": "O=[N+]([O-])c1cc(C(F)(F)F)ccc1NCCCCNS(=O)(=O)c1ccc2ccccc2c1", "AC50": "inactive"}, {"smiles": "O=S1(=O)[C@H]([C@H]2CC3c4ccccc4C2c2ccccc23)[C@@H](N2CCCCC2)[C@@H]1c1ccccc1", "activity, negative = inhibition": "1.63% [at 2.29 µM] (inactive)"}, {"smiles": "Cc1cccc2cc(=O)[nH]c(C)c12", "AC50": "14.1 µM (active)"}, {"smiles": "O=C1O[C@@H]([C@H](O)[C@H](O)[C@H](O)CO)[C@@H](O)[C@@H]1O", "activity, negative = inhibition": "-12.7% [at 11.4 µM] (inactive)"}, {"smiles": "CCN1C(=O)C(CC(=O)Nc2ccc(OC)cc2)N(Cc2cccnc2)C1=S", "note": "(stereo not drawn)", "AC50": "inactive"}, {"smiles": "O=C(c1ccc([N+](=O)[O-])cc1)n1nc(-c2ccccc2)nc1NCc1ccccc1", "AC50": "7.08 µM (active)"}, {"smiles": "CC1=NN(c2ccccc2)C(=O)/C1=C\\c1c(C)[nH]n(-c2ccccc2)c1=O", "AC50": "inactive"}, {"smiles": "CCN(CC)c1ncnc2c1sc1nc(C)cc(C)c12", "AC50": "1.41 µM (active)"}, {"smiles": "CN(CCc1ccccn1)c1ccc2c(c1)C(=O)c1ccccc1-2", "AC50": "0.158 µM (active)"}, {"smiles": "O=C(CSc1nc2ccccc2s1)N1c2ccccc2Sc2ccccc21", "AC50": "0.708 µM (active)"}, {"smiles": "CS(=O)(=O)Nc1cccc(-c2cncnc2Nc2ccccc2)c1", "AC50": "5.01 µM (active)"}, {"smiles": "c1ccc(-c2nc3ccccc3o2)nc1", "AC50": "0.501 µM (active)"}, {"smiles": "COc1ccccc1N/C(=N/S(=O)(=O)c1ccc(C)cc1)c1ccc(Cl)cc1", "AC50": "inactive"}, {"smiles": "Oc1ccccc1CNn1cnnc1", "AC50": "inactive"}, {"smiles": "N#[N+]c1ccc(Nc2ccccc2)cc1", "activity, negative = inhibition": "-12.6% [at 11.4 µM] (inactive)"}, {"smiles": "CC(C)OC(=O)c1nnn(-c2nonc2N)c1CSc1ccccn1", "AC50": "1.78 µM (active)"}, {"smiles": "COc1ccc(C(=O)c2ccccc2)c(O)c1", "AC50": "1.58 µM (active)"}, {"smiles": "c1ccc(-c2noc(CSc3nnnn3C3CCCCC3)n2)cc1", "AC50": "2.24 µM (active)"}, {"smiles": "CC1=C(\\C=C/C(C)=C/C=C\\C(C)=C\\C(=O)O)C(C)(C)CCC1", "AC50": "inactive and 20 µM (active)"}, {"smiles": "CCn1c(C)c(C)c2cc(C(=O)Nc3cccc(Cl)c3)ccc21", "AC50": "3.16 µM (active)"}, {"smiles": "COc1ccc(OC)c(C2C(C(=O)Nc3nc4ccccc4s3)=C(C)NC3=C2C(=O)CCC3)c1", "note": "(stereo not drawn)", "AC50": "1.41 µM (active)"}, {"smiles": "CSc1nc(Cl)cc(N(CCO)CCO)n1", "AC50": "inactive"}, {"smiles": "COC(=O)CSc1cc(C(F)(F)F)nc(-c2ccccn2)n1", "AC50": "0.708 µM (active)"}, {"smiles": "CCN(C(=S)Nc1ccccc1F)C1CCCCC1", "AC50": "15.8 µM (active)"}, {"smiles": "COc1cccc(=O)c2c(C)n(-c3cc(C)cc(C)c3)c(C)c12", "AC50": "10 µM (active)"}, {"smiles": "Cc1cc2c(cc1S(N)(=O)=O)S(=O)(=O)CCC2", "AC50": "inactive"}, {"smiles": "O=C(CCCCn1c(=S)[nH]c2ccsc2c1=O)NCc1ccco1", "AC50": "1.26 µM (active)"}, {"smiles": "O=C(Cc1cccs1)N/N=C/C(Br)=C/c1ccccc1", "AC50": "5.01 µM (active)"}, {"smiles": "COc1ccc(CCn2c(C)cc(C(=O)CSc3nc(N)cc(=O)[nH]3)c2C)cc1", "AC50": "inactive"}, {"smiles": "CCOC(=O)C1=C(c2ccccc2)N=c2s/c(=C\\c3cccc(O)c3)c(=O)n2C1c1cccs1", "note": "(stereo not drawn)", "AC50": "25.1 µM (active)"}, {"smiles": "O=C(NCCc1c[nH]c2ccccc12)C1CCN(c2nnc(N3CCCC3=O)s2)CC1", "AC50": "20 µM (active)"}, {"smiles": "CC1(C)Cc2ccccc2C(N/N=C/c2cccc(F)c2)=N1", "AC50": "11.2 µM (active)"}, {"smiles": "Clc1ccc(Sc2ccc(/C=N/n3cnnc3)o2)cc1", "AC50": "14.1 µM (active)"}, {"smiles": "CCc1cccc2c(C=C(C#N)C#N)cn(CC(=O)N3CCCCC3)c12", "AC50": "inactive"}, {"smiles": "NC(N)=Nc1nc2ccc([N+](=O)[O-])cc2[nH]1", "AC50": "3.16 µM (active)"}, {"smiles": "N#C/C(=C\\c1cccs1)C(=O)NCC1CCCO1", "note": "(stereo not drawn)", "AC50": "12.6 µM (active)"}, {"smiles": "Cc1nc2cnc(N3CCN(C)CC3)nc2n(Cc2ccc(F)cc2)c1=O", "AC50": "inactive"}, {"smiles": "Cc1cc(C)nc(Nc2ncc(O)n2-c2ccccc2)n1", "AC50": "2.82 µM (active)"}, {"smiles": "Cc1ccc(S(=O)(=O)NC(=O)NN2C[C@H]3CCC[C@@H]3C2)cc1", "AC50": "inactive"}, {"smiles": "Cc1ccc(S(=O)(=O)/N=C(/Nc2c(C)n(C)n(-c3ccccc3)c2=O)c2ccc(Cl)cc2)cc1", "AC50": "inactive"}, {"smiles": "Clc1ccc(-n2nnnc2CN2CCOCC2)cc1", "AC50": "7.08 µM (active)"}, {"smiles": "CCOC(=O)c1c(C)nc2sc3c(=O)n(-c4ccc(C)cc4)cnc3c2c1-c1ccc(OC)cc1", "AC50": "inactive"}, {"smiles": "O=C(O)CCCc1ccc2ccc3ccccc3c2c1", "AC50": "2 µM (active)"}, {"smiles": "CCOC(=O)N1CCC(NC(=O)c2cc(S(=O)(=O)N3CCCC3)cn2C)CC1", "AC50": "inactive"}, {"smiles": "Cc1cccc(CNc2ncnc3ccc(-c4cccc(C#N)c4)cc23)c1", "AC50": "0.631 µM (active)"}, {"smiles": "COCC(=O)N1CCC2(CCCN(c3ccncc3)C2)CC1", "AC50": "inactive"}, {"smiles": "Cc1ccc(S(N)(=O)=O)cc1NC(=O)/C=C/c1cccs1", "AC50": "12.6 µM (active)"}, {"smiles": "C[n+]1cc2c3c(ccc2c2ccc4cc5c(cc4c21)OCO5)OCO3", "AC50": "3.98 µM (active)"}, {"smiles": "CC(=O)O[C@]1(C(C)=O)CC[C@@H]2[C@@H]3C=C(Cl)C4=CC(=O)[C@H]5C[C@@H]5[C@]4(C)[C@H]3CC[C@]21C", "AC50": "inactive"}, {"smiles": "CC(=O)c1c(C)nc(-c2ccccc2)n1O", "AC50": "15.8 µM (active)"}, {"smiles": "CCn1cc(C(=O)O)c(=O)c2cc(F)c(N3CCN[C@@H](C)C3)c(F)c21", "AC50": "inactive"}, {"smiles": "COc1ccccc1CNc1cc(-c2cccc(NS(C)(=O)=O)c2)ncn1", "AC50": "15.8 µM (active)"}, {"smiles": "CCC/C=C(\\CCC)C(NC(=O)Oc1ccc(F)cc1)c1ccc(C(=O)OC)cc1", "note": "(stereo not drawn)", "AC50": "inactive"}, {"smiles": "O=S(=O)(O)c1ccc(N=Nc2ccccc2)cc1", "activity, negative = inhibition": "-5.18% [at 11.4 µM] (inactive)"}, {"smiles": "Cc1cnc(CNc2ncncc2-c2ccc(N(C)C)cc2)cn1", "AC50": "3.16 µM (active)"}, {"smiles": "Cc1ccc(S(=O)(=O)N[C@H]2COC(=O)[C@@H](Cc3ccccc3)NC(=O)[C@@H](C)COC(=O)C/C=C\\[C@@H]2C)cc1", "activity, negative = inhibition": "-7.75% [at 11.4 µM] (inactive) and -3.67% [at 11.4 µM] (inactive)"}, {"smiles": "CCOC(=O)C1=C(CSc2nc3ccccc3s2)NC(=O)NC1c1cc(C)ccc1C", "note": "(stereo not drawn)", "AC50": "inactive"}, {"smiles": "Cc1ccc(S(=O)(=O)Oc2cc(N)c3c(n2)CCC3)cc1", "activity, negative = inhibition": "-19.4% [at 2.29 µM] (inactive)"}, {"smiles": "CC(C)(C)c1ccc(OCC(=O)O)c(Cl)c1", "activity, negative = inhibition": "-16.2% [at 11.4 µM] (inactive)"}, {"smiles": "Cc1ccc(N(Cc2ccc([N+](=O)[O-])cc2)C(=O)c2ccco2)cc1", "AC50": "12.6 µM (active)"}, {"smiles": "CCN1CCN(C(=O)C2c3cc(OC)c(OC)cc3C(=O)N3CCc4ccccc4C23)CC1", "note": "(stereo not drawn)", "AC50": "inactive"}, {"smiles": "O=c1c2c(nc3c(-c4ccccc4)c[nH]n13)CCC2", "AC50": "5.62 µM (active)"}, {"smiles": "CC(C)(C)n1nc2c(c1NC(=O)c1ccc(S(=O)(=O)N3CCCCC3)cc1)CS(=O)C2", "note": "(stereo not drawn)", "AC50": "inactive"}, {"smiles": "N#Cc1cccc(-c2cc(NCc3cccs3)ncn2)c1", "AC50": "0.794 µM (active)"}, {"smiles": "CC(=O)O[C@H]1CC[C@@]2(C)C(=CC[C@@H]3[C@@H]4CC[C@H](c5cc(C(F)(F)F)n(C(C)=O)n5)[C@]4(C)CC[C@@H]32)C1", "activity, negative = inhibition": "-13.7% [at 11.4 µM] (inactive)"}, {"smiles": "O=C(Oc1ccccc1)N1CCC2(CC1)CCN(c1ncccn1)CC2", "AC50": "inactive"}, {"smiles": "COC(=O)c1ccc(NC(=O)Cn2nc(-c3ccncc3)nc2SCC(=O)Nc2nccs2)cc1", "AC50": "11.2 µM (active)"}, {"smiles": "CCCC[C@@H]1C[C@H]1C(NC(=O)c1cccs1)c1ccc(C(F)(F)F)cc1", "note": "(stereo partly drawn)", "AC50": "2 µM (active)"}, {"smiles": "NCCS(=O)O", "AC50": "inactive"}, {"smiles": "CSc1nc2nc3c(c(=O)n2[nH]1)CN(Cc1ccccc1)CC3", "AC50": "3.16 µM (active)"}, {"smiles": "Cc1cc(C(C)(C)C)c(OCCCN2CCOCC2)c(C(C)(C)C)c1", "activity, negative = inhibition": "-17.7% [at 2.29 µM] (inactive)"}, {"smiles": "COc1ccccc1-c1nc(NC2CC2)c2ccccc2n1", "AC50": "0.316 µM (active)"}, {"smiles": "CO[C@H]1COC(=O)C/C=C\\[C@@H](C)COC(=O)[C@@H](C)NC(=O)C/C=C\\[C@@H]1C", "activity, negative = inhibition": "-10.1% [at 11.4 µM] (inactive)"}, {"smiles": "CCn1c(=O)[nH]c2cc(Cl)c(Cl)cc21", "AC50": "0.251 µM (active)"}, {"smiles": "CCCCN1C(=O)CN(CCc2ccccc2)C(=O)C1c1ccc(OC)cc1", "note": "(stereo not drawn)", "AC50": "inactive"}]}]}
